This passage reports outcome results from PubChem BioAssay AID540335 (Broad Institute, 2011).

Screen size: about 1,300 compounds; about 270 (21%) were called active.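 Rule for the calls: active = dose-dependent rise or fall in viability, either side of zero, with half-maximal concentration at or below a set limit; inconclusive = flat curve at 30 to 70% viability loss, or poor fit; inactive = flat within 30% either way, or potency beyond limit.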 These entries were drawn from the full list. Entries with a potency or affinity are not part of this list.

This experiment in a line: A375 melanoma cell viability reduction, dose response, counter-screen for MITF modulator project, cherry-pick samples, set 2 (AID 540335).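 Note: A375 human melanoma cells which do not depend on MITF.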 Particulars: CellTiter-Glo ATP luminescence, 24 h; series mostly up to 35 µM.
For the compound `O=C1CCC2S/C(=C/Nc3ccc(C(F)(F)F)cc3)C(=O)N12` (stereo not given), the outcome was inactive.
For `CCCC(=O)N1CCN(c2ccc(NC(=O)c3ccc([N+](=O)[O-])o3)cc2Cl)CC1`, the compound was classed as inactive.
In the case of `COc1ccc(NC(=O)CCC(=O)N/N=C/c2ccc([N+](=O)[O-])s2)cc1`, the result was inactive.
Take `CCCCNC(=O)Nc1ccc(C2SCCS2)cc1`: the outcome was inactive.
Regarding `O=C(Nc1ccccn1)c1ccc(Br)s1`, the result was inactive.
For `N=c1n(CC(=O)c2ccc(Br)cc2)c2ccccc2n1Cc1ccccc1`, the outcome was inactive.
For the compound `O=C(N/N=C/c1ccc([N+](=O)[O-])s1)c1cccc(Br)c1`, the compound was called inactive.
`Cc1ccc(NCC(=O)N/N=C\c2ccc([N+](=O)[O-])o2)cc1`: the compound was called inactive.
As for `Cc1c(C(=O)Nc2ccc(S(=O)(=O)N(C)C3CCN(C)CC3)cc2)oc2c(Cl)cccc12`, the compound was classed as inactive.
With `COc1cc(SC)ccc1C(=O)Nc1ccc(Br)cn1`, the outcome was inactive.
Consider `COc1cc(SC)ccc1C(=O)Nc1ncc(C)s1`, for which the call was inactive.
For `O=C(CNC(=O)c1ccccc1)N/N=C/c1ccc([N+](=O)[O-])s1`, the compound was classed as inactive.
For `O=C(Nc1cccc(S(=O)(=O)N2CCCCC2)c1)c1ccc([N+](=O)[O-])o1`, the outcome was inactive.
In the case of `Cc1nc2ccccn2c1C(=O)N/N=C/c1ccc([N+](=O)[O-])o1`, the outcome was inactive.
Turning to `Cc1nc(SCC(=O)Nc2ccc(CN3CCCC3)cc2)c2c(C)c(C)sc2n1`, the compound was called inactive.
On to `Cc1ccc2oc(C(Cl)(Cl)Cl)cc(=O)c2c1`, for which the result was inactive.
In the case of `O=C(Nc1cccnc1Cl)c1cc(-c2ccco2)on1`, the outcome was inactive.
The same measure for `CCN(CC)S(=O)(=O)c1ccc(N2CCCC2)c(NC(=O)c2ccc([N+](=O)[O-])o2)c1`: “inactive”.
Turning to `O=C(Nc1ccc(N2CCN(C(=O)c3ccccc3)CC2)cc1)c1ccc([N+](=O)[O-])o1`, the compound was called inactive.
The same measure for `O=C(CCl)N1CCN(S(=O)(=O)c2ccc3c(c2)CCC3)CC1`: “inactive”; for `Cc1cc(C)c2c(N)c(C(=O)Nc3ncc(C)s3)sc2n1`: “inactive”; for `O=C(CCl)N(c1ccccc1)c1c[nH]c2ccccc12`: “inactive”.
Consider `O=C(Nc1ccccc1)NN(C(=O)CCl)c1ccccc1`, for which the compound was called inactive.
With `N#C/C(=C\c1ccc(OCc2ccc(C(=O)O)cc2)cc1)C(=O)N1CCOCC1`, the compound was called inactive.
As to `O=C(C#Cc1ccccc1)c1cccc([N+](=O)[O-])c1`, the compound was called inactive.
In the case of `COc1cccc(-c2ccc3c(N)c(C(=O)NC4CC4)sc3n2)c1`, the compound was classed as inactive.
Regarding `COc1ccc(C)cc1Nc1nc(N)c2cc(OC)c(OC)cc2n1`, the outcome was inactive.
Turning to `O=C(O)c1ccc(C(=O)Nc2ccc(F)cc2)cc1`, the outcome was inactive.
With `O=C(Nc1ccc([N+](=O)[O-])cc1)c1ccccc1`, the result was inactive.
`Cn1cc([N+](=O)[O-])c(C(=O)Nc2nc(-c3ccc(Cl)cc3)cs2)n1`: the outcome was inactive.
